This note sets out measurements from the supplement of paper PMC6555819.

For the test, the system named is VDR:RXRa (NR concentration 270 nM, RXRa partner concentration 90 nM). Kind of test: PBM binding z-score (relative to random genomic background probes); higher = stronger binding; sequences stand for … in GC…GCGATTGACAGCGTAGAATGAAGG
On the procedure: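 Protein-binding microarray (Agilent 4x180K custom design, double-stranded 60-nt probes: 5' GC cap, 34-nt variable region, 24-nt constant primer region; full probe sequence given). Purified or IVT nuclear receptor:RXRα heterodimers (3:1 NR:RXRα, mostly 270:90 nM) or homodimers were incubated for 1 h in PBS with 2% milk and no ligand, then detected with Alexa488 antibodies. Fluorescence from o1-orientation probes (~5 replicates averaged) was converted to z-scores against 500 random hg19 background probes. Variable regions are seed direct-repeat (DR0–DR5) sites, all their single-nucleotide variants and half-site ablations.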
As to AGTCAAAGTTCATCTAGGTTACGTAAGATATGCT, the PBM binding z-score stood at 5.8.

In turn, TCATATAGGTAAAAGGTGCAAGTCGGTGTGGTAA returned a PBM binding z-score of 1.09.

For the sequence CCTACTGGGCCAAGGTAATTGATCAGTCAAAGCA, the PBM binding z-score was -0.552.

Take GCTGCTAGGTCAACTAATGGTCAGCTAAAGCTCG: the PBM binding z-score was 1.35.

ATCTCTAGGTATAAGTTCAGTGAATCCCGAGGAT: the PBM binding z-score was 0.837.

Consider TCTTGTAGATCAGCAGGAGGTTAAGAAAGATCGA, for which the PBM binding z-score amounted to 0.561.

Sequence ATCTCTAGGTAAGACTTAGTTCAGTGAAGAACGC yielded a PBM binding z-score of 0.582.

Consider CCGACTGGGGCAAGGGTTACCATACTCAGTACGA, for which the PBM binding z-score is -0.292.

Regarding TCATATAGGTAAAGGTGCAAGTCGAACGATATGA, the PBM binding z-score was found to be 0.567.

The sequence CCAGACAGGTGATAGGTAACTCAGTCTGGTACGC displayed a PBM binding z-score of -0.0769.

Turning to CCTACTGGGCCATAAAGGTCATTGATGCCGATAA, the PBM binding z-score was found to be 4.93.

In turn, GATACAGGGTCAGCTAGAGGCCAGAATATGGAAA gave a PBM binding z-score of 3.19.

As for CCGACTGGGGCAGAAAGATTACCATACCATCCGG, the PBM binding z-score was -0.535.

Consider CCTACTGGTCCAAAAAGGTCATTGATGCCGATAA, for which the PBM binding z-score was determined as 4.99.

For the sequence AGAACGAGGGCACGCTGTGTTGATAGCAGAGTAG, the PBM binding z-score worked out at 0.783.

For GCGACTGAGGCAAAGCAGGTTACCATAAGGTTGG, the PBM binding z-score was -0.292.

The sequence AGCTCTAGGTAACCAAGTTCAGTGAATGCCGAAC came in with a PBM binding z-score of 3.88.

For ACAGACAGGTGATGAAGGTAATTCAGGCTATCAT, the PBM binding z-score came out at 0.0212.

ATCGAAAGGTCGACGTGGTGAGTATACACCGTTT yielded a PBM binding z-score of 2.73.

Regarding CGAACTAGGACAGAACAGGACAGTGAAGGATGAT, the PBM binding z-score is -0.358.

CGTACTAGGTCATTGACAGGACAGTGAATAGTAA returned a PBM binding z-score of 2.09.

TCGCCTAGGTCATGCGGGCCAGTATAGTGTCGGC: the PBM binding z-score was 3.04.

With GGAACGAGCGCATTCGAGTTGATAGCATGGCGAT, the PBM binding z-score was -0.761.

As for TGAATGAGGTTATAAGATCCGGGAACGTTGCAAA, the PBM binding z-score is 0.946.

On to AGAACTAGGGCACGCTGAGTTGATAGCAGAGTAG, for which the PBM binding z-score was determined as 0.303.

CCCGCTAGGTCAATGGTCAGCTAAAGCAGCTCGC came in with a PBM binding z-score of 1.02.

The sequence CTGGAAAGGTCGGTTGAGGTGAGTATACGGATAA came in with a PBM binding z-score of 2.15.

The sequence TCTTGTAGATCAACAGGAGGTTAAGTAAGATCGA showed a PBM binding z-score of 0.844.

On to CAGCCTAGGTCAGGGCCAGAATAGGAGGAACGTT, for which the PBM binding z-score stood at 0.0945.

The sequence ATCTCTAGGTAAAAGTGCAGTGAATCCCGAGGAT displayed a PBM binding z-score of 0.00627.

Take ATCAAAAGGTCGTGAGGTGAGTATACAGAAAGGC: the PBM binding z-score is 3.92.

With CCTGCTAGGCCATGGTCAGCTAATCTACAGTATG, the PBM binding z-score is -0.543.

With TCAGACAGGTAAAGGTAACTCAGGTACGCAGTCG, the PBM binding z-score was 1.44.

TCGAGTAGGTTAGGGGCATTCACAATGGCGTCGA came in with a PBM binding z-score of 0.522.

Sequence CCTAGTTGGACAAGGTCACACACGCTATAGGTAC registered a PBM binding z-score of 4.08.

As to ATCGAAAGGTCGTAGGTGAGTATACCCACCCGAA, the PBM binding z-score turned out to be 3.47.

On to CGAACTAGGTCATCCCGGACAGTGAATACATTGA, for which the PBM binding z-score came to 3.63.

On to TCATCTAGGTAAATGCTAGGTGAAAGTCCGATCT, for which the PBM binding z-score is 0.555.

TCTCGGAGGACACGAAATGTCAGAGCTCGACATC showed a PBM binding z-score of 0.0899.

TCGAGCAGGTTAGGGGCATTCAGAATGGCGTCGA returned a PBM binding z-score of 0.187.
